Source: PubChem BioAssay (NCATS)
Inconclusive results are not listed. Where a call stands in place of a potency, no number is given. A structure can be active in one record and inactive in another. Calls of active or inactive are those of the source. The call rests on the fitted dose curve; in most records, active means well fitted inhibition curve with a large enough effect; inconclusive means small, poorly fitted or top-dose-only effect; inactive means no such curve, though single readings can be large or run the other way.

Biological target: M-phase phosphoprotein 8 (Homo sapiens) (UniProt Q99549)
Experiment: qHTS Validation Assay for Inhibitors for MPP8 Chromodomain Interactions with Methylated Histone Tails (AID 488949); further: nearly all actives have a fitted effect of over 55% in size
Settings: AlphaScreen MPP8 binding to H3K9me3 peptide; series mostly up to 57.1 µM
Summary of the method: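 50 nM MPP8 + 50 nM b-H3K9me3 peptide, PBS pH 7.4/0.01% Tween-20, 30 min RT; + cpd 30 min RT; + AlphaScreen donor/Ni-chelate acceptor beads 10 ug/mL final, 30 min dark; luminescence read.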
Potency means the concentration at half of the fitted maximal effect.

Chain of M-phase phosphoprotein 8 (Homo sapiens) (Q99549 whole entry, looked up): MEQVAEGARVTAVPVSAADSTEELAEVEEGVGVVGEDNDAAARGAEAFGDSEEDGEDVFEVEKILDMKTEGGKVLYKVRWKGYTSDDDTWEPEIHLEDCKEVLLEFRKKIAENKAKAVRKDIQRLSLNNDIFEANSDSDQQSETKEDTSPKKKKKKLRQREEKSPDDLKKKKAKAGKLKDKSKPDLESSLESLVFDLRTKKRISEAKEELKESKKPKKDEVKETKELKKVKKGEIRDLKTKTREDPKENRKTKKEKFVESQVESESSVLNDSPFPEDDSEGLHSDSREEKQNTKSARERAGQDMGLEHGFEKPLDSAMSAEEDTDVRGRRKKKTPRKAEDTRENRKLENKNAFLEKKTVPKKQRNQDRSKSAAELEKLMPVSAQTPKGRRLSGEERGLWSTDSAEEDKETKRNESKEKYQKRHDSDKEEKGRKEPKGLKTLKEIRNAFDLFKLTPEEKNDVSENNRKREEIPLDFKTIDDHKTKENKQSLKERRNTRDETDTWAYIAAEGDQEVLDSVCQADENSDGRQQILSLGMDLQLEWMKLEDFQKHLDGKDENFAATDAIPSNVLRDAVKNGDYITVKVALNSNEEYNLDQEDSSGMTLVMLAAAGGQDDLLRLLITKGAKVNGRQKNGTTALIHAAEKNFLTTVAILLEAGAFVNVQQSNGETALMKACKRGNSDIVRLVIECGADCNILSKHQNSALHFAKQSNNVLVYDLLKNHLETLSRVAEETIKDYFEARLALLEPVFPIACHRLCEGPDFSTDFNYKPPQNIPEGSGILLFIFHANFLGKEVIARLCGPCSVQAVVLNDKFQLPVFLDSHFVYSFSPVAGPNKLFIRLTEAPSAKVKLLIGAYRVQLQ

SMILES | Potency
COc1cc2c(cc1OC)-c1cc(=Nc3c(C)cc(C)cc3C)n(C)c(=O)n1CC2 | 39.8 µM (active) and inactive
COCCc1ccc(OCC(O)CNC(C)C)cc1 (stereo unspecified) | inactive
NC(=O)N1c2ccccc2C=Cc2ccccc21 | inactive
CCCCCN(CCCCC)C(=O)C(CCC(=O)O)NC(=O)c1ccc(Cl)c(Cl)c1 (stereo unspecified) | inactive
NC(N)=NC(=O)Cc1c(Cl)cccc1Cl | inactive
CN(C)CC[C@@H](c1ccc(Br)cc1)c1ccccn1 | inactive
CNCCC(Oc1ccccc1OC)c1ccccc1 (stereo unspecified) | inactive
C[N+](C)(C)CCOC(=O)CCC(=O)OCC[N+](C)(C)C | inactive
NC(N)=N/N=C/c1c(Cl)cccc1Cl | inactive
O=C1NCN(c2ccccc2)C12CCN(CCCC(c1ccc(F)cc1)c1ccc(F)cc1)CC2 | 14.1 µM (active)
C[N+](C)(C)CCCCCCCCCC[N+](C)(C)C | inactive
COc1ccc(CN(CCN(C)C)c2ccccn2)cc1 | inactive
CC[N+](C)(C)c1cccc(O)c1 | inactive
c1cnc(N2CCN(Cc3ccc4c(c3)OCO4)CC2)nc1 | inactive
CC1=C(C)C(=O)C(CCCCC#CCCCC#CCO)=C(C)C1=O | 31.6 µM (active)
CCN1CCc2nc(N)oc2CC1 | inactive
O=C(O)CN(CCN(CC(=O)O)CC(=O)O)CCN(CC(=O)O)CC(=O)O | inactive
CC(C)COCC(CN(Cc1ccccc1)c1ccccc1)N1CCCC1 (stereo unspecified) | inactive
CCCCNc1c(C(=O)OCC)c(C)nc2c1cnn2CC | inactive
CC(C)NNC(=O)c1ccncc1 | inactive
O=C(CCCN1CCC(O)(c2cccc(C(F)(F)F)c2)CC1)c1ccc(F)cc1 | inactive
